This is part of a sample that, as a whole, favours compounds with a hit. Of some 83,000 tested, about 20% had one in any assay.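 Negative percent growth values reflect cell death: -40 means 40% of the cells present at the start died, and -100 means all died.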 Values without a mark were called inactive. Calls of active or inactive are those of the source. Rule for the calls: active = growth percent below 10; inactive = the rest.
Tests used:
Assay in all cases: NCI-60 one-dose screen, 48 h (100 = growth as untreated, 0 = no growth, -100 = all killed)
SK-MEL-2 melanoma = settings: 10 µM
EKVX NSCLC = settings: 10 µM
SN12C renal = settings: 10 µM
UO-31 renal = settings: 10 µM
ACHN renal = settings: 10 µM
CAKI-1 renal = settings: 10 µM
A498 renal = settings: 10 µM
MOLT-4 leukemia = settings: 10 µM
RPMI-8226 leukemia = settings: 10 µM
OVCAR-8 ovarian = settings: 10 µM
OVCAR-5 ovarian = settings: 10 µM
OVCAR-4 ovarian = settings: 10 µM
SK-OV-3 ovarian = settings: 10 µM
HS 578T breast = settings: 10 µM
TK-10 renal = settings: 10 µM unless noted
IGROV1 ovarian = settings: 10 µM
HL-60(TB) leukemia = settings: 10 µM
CCRF-CEM leukemia = settings: 10 µM
SR leukemia = settings: 10 µM

Compound	growth (SK-MEL-2 melanoma)	growth (EKVX NSCLC)	growth (SN12C renal)	growth (UO-31 renal)	growth (ACHN renal)	growth (CAKI-1 renal)	growth (A498 renal)	growth (MOLT-4 leukemia)	growth (RPMI-8226 leukemia)	growth (OVCAR-8 ovarian)	growth (OVCAR-5 ovarian)	growth (OVCAR-4 ovarian)	growth (SK-OV-3 ovarian)	growth (HS 578T breast)	growth (TK-10 renal)	growth (IGROV1 ovarian)	growth (HL-60(TB) leukemia)	growth (CCRF-CEM leukemia)	growth (SR leukemia)
CCOP(=O)(OCC)/C(C#N)=C/c1ccc(Br)cc1	103%	97.6%	98.5%	81.3%	98.6%	76.2%	121%	92%	54.9%	100%	90.7%	98.4%	97.4%	100%	–	–	–	–	–
N#CCc1ccccc1	99.9%	–	99.6%	93%	108%	104%	–	97.9%	101%	105%	101%	94.6%	98.4%	106%	108%	115%	–	–	–
COc1ccc2c(ccc3oc([N+](=O)[O-])cc32)c1	–	–	6.57% (active)	-13.4% (active)	2.78% (active)	5.89% (active)	-76.1% (active)	-19% (active)	12.1%	0.0755% (active)	9.85% (active)	28.9%	-12.6% (active)	-7.73% (active)	–	–	-31.4% (active)	4.13% (active)	-9.5% (active)
CCCCCCCC[N+]12CN3CN(CN(C3)C1)C2	120%	–	96.8%	87.9%	99.5%	92.5%	95.2%	120%	90.1%	101%	96.5%	99.2%	103%	92.4%	99.8%	108%	–	97.1%	92.7%
